BAZ2B inh: BAZ2B (human) inhibition; Q9UIF8; AlphaScreen BAZ2B-H3K14Ac peptide displacement; Potency, µM (highest dose often 114 µM), usual class: inhibitors; actives 4.4% (n = 360,000); AID 504333; also: nearly all actives have a fitted effect of over 60% in size
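AlphaScreen displacement: compounds (up to 110uM) incubated 30 min at room temperature with a preformed 50 nM BAZ2B/50 nM biotinylated H3K14Ac peptide complex in PBS pH 7.4 with Tween-20. Donor and acceptor beads at 10 ug/mL final added, 20 min light-protected before reading.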
GLS inhibitor: glutaminase GLS (human) inhibition. GLS enzymatic activity, qHTS titration. AID 624170. Potency, µM (highest dose often 45.5 µM), usual class: inhibitors. actives 0.21% (n = 410,000)
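hKGA; 45 mM KH2PO4 pH 8.2 + 0.02% Tween-20; cpd via pin tool; 1 mM Gln soln; GluOx/HRP/Amplex Red; RT 30 min; fluor. t0 & final.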
JMJD2A Tudor inh: inhibitors of human JMJD2A Tudor domain; AlphaScreen JMJD2A-Tudor / H3K4me3 peptide binding; Potency, µM (top dose mostly 114 µM), most hits filed as inhibitors; actives 4.4% (n = 390,000); AID 504339; also: nearly all actives have a fitted effect of over 50% in size
Target sequence (O75164 whole entry, looked up, the tested form may be a part): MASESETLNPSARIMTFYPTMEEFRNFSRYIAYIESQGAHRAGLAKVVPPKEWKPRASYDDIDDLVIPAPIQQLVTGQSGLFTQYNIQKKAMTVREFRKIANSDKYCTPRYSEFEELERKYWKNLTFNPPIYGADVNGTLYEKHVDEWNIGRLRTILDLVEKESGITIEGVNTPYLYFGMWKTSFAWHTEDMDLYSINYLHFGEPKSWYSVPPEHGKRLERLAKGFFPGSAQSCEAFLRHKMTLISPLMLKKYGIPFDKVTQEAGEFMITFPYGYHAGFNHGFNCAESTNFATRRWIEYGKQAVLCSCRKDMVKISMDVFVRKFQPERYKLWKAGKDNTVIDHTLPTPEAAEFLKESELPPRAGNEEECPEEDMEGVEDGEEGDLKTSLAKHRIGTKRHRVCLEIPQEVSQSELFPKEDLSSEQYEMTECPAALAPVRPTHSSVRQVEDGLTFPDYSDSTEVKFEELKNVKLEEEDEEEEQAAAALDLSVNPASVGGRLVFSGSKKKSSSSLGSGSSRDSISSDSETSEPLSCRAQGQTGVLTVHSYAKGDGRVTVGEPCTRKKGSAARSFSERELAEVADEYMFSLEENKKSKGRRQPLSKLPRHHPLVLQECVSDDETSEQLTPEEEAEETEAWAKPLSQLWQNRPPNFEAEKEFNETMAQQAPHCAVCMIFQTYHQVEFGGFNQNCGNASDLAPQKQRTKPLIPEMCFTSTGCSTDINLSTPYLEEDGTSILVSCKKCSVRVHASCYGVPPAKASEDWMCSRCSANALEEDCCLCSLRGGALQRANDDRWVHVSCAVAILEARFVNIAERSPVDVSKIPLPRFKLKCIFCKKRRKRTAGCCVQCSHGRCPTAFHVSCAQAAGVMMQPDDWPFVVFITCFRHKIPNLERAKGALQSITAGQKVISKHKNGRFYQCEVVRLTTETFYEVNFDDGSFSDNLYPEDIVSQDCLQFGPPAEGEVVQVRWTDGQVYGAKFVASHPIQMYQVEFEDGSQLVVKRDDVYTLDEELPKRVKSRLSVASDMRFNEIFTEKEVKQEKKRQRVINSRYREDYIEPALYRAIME
HP1b binding inh: inhibitors of HP1-beta chromodomain binding to methylated histone tails; P83916; AlphaScreen HP1-beta / biotin-H3K9me3 peptide binding; Potency, µM (doses to about 114 µM), actives largely listed as inhibitors; actives 0.56% (n = 390,000); AID 540317; also: nearly all actives have a fitted effect of over 70% in size
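AlphaScreen: HP1-beta (50 nM) preformed 30 min with biotin-H3(1-18)K9me3 peptide (50 nM) in PBS pH 7.4, 0.01% Tween-20. Compound added for 30 min at RT, then streptavidin donor/nickel chelate acceptor beads (10 ug/mL) for 30 min.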
G9a block: blocks human histone lysine methyltransferase G9a; Potency, µM (highest dose often 102 µM), actives largely listed as inhibitors; actives 8.8% (n = 350,000); G9a H3K9 monomethylation, AlphaScreen, 2 h; AID 504332; Q96KQ7; also: nearly all actives have a fitted effect of over 75% in size
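Readings reflect AlphaScreen signal from monomethyl-H3K9 antibody detection. HMT at 20 nM; substrate b-H3K9 500 nM; cofactor SAM 20 uM; 2 h RT reaction; compounds tested as titrations in qHTS with 15 min preincubation.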
Each line names hits and unclear results; the compound was inactive in the other large screens; ! = a repeat was not active. Only some compounds are listed: those with a hit (about 10% of all), similar ones and a draw of the others. Calls follow the shape of the dose curve; as a rule, active = well fitted curve in the direction sought with a large enough effect; inconclusive = small, poorly fitted or top-dose-only effect, or another doubt; inactive = no such curve, though single readings can be large; an effect the other way counts as inactive or inconclusive.

CCCCn1c(N)c(N(CCC(C)C)C(=O)C2CCCN(C(=O)c3ccc(Cl)cc3)C2)c(=O)[nH]c1=O (stereo not given)	JMJD2A Tudor inh inconclusive, G9a block 40µM
COc1ccc(N2CCN(C(=O)Cc3ccc(C)cc3)CC2)cc1	G9a block 70.8µM
Cc1cc(C(=O)NNC(=S)NC(=O)/C=C/c2ccccc2Cl)n[nH]1	BAZ2B inh 22µM, JMJD2A Tudor inh 50µM, G9a block 28µM
O=C(N/N=C/c1ccc(OCc2ccccc2)cc1)c1ccncc1	none
CC(=O)N1CC(C)Oc2ccc(S(=O)(=O)NC(CC(=O)O)c3ccccc3C)cc21 (stereo not given)	G9a block 50.1µM
Cc1ccc(OCCCC(=O)Nc2cc(S(=O)(=O)N3CCOCC3)ccc2N2CCOCC2)cc1	G9a block 56µM
CCCCOc1ccc(C(=O)NCC(=O)N2CC(C)OC(C)C2)cc1 (stereo not given)	none
CCOC(=O)c1c(S(=O)(=O)NCC(=O)NCc2ccccc2)c(C)n(C)c1C	none
Cc1nn(S(=O)(=O)c2ccc(C(C)(C)C)cc2)c(C)c1S(=O)(=O)N1CCOCC1	JMJD2A Tudor inh inconclusive, G9a block inconclusive
CC1CCN(C(=O)/C(=C\c2ccco2)NC(=O)c2ccccc2)CC1	G9a block 50µM
CC(=O)NC(Cc1ccccc1F)C(=O)NC1CCN(c2ncccc2[N+](=O)[O-])CC1 (stereo not given)	G9a block inconclusive
Cc1ccc(-c2csc(N(CCO)CCCn3c(C(F)(F)F)nc4ccccc43)n2)cc1	BAZ2B inh inconclusive, G9a block 45µM
COc1ccc(-n2nc(C(=O)O)c3csc(N)c3c2=O)cc1	JMJD2A Tudor inh 79.4µM (no result: BAZ2B inh, GLS inhibitor, HP1b binding inh, G9a block)
COC(=O)c1sc2nc(SCc3ccccc3C)n(N)c(=O)c2c1C	none
O=C(Nc1ccc(N2CCN(C(=O)c3ccccc3)CC2)cc1)c1cc([N+](=O)[O-])ccc1N1CCOCC1	BAZ2B inh inconclusive, G9a block inconclusive
O=C(O)CCc1ccc(-c2cccs2)n1CCc1ccccc1	BAZ2B inh 28µM, JMJD2A Tudor inh inconclusive (no result: G9a block)
CSc1nc2ccc3nc(NC(=O)c4ccc(Cl)s4)sc3c2s1	G9a block inconclusive
CC(=O)c1cc(-c2ccc(F)cc2)n(CCC(=O)NC(C)(C)C)c1C	BAZ2B inh 50µM
O=c1cc(O)c2sc3nc(-c4cccnc4)cc(C(F)(F)F)c3c2[nH]1	BAZ2B inh 56µM, JMJD2A Tudor inh inconclusive, G9a block inconclusive
CCOc1ccc(C(C)=O)cc1CSc1nnc(N)s1	none
C#CCOCCOCCOCCNc1nc(N2CCN(C(=O)[C@H]([C@@H](C)CC)n3cc([C@@H](N)CO)nn3)CC2)nc(N2CCN(C(=O)[C@H](CCCCN)n3cc([C@@H](N)CC(C)C)nn3)CC2)n1	BAZ2B inh 79µM, JMJD2A Tudor inh 50µM, G9a block inconclusive
COc1cc2nc(N3CCN(C(=O)OCc4ccccc4)[C@H](C(=O)NC(C)(C)C)C3)nc(N)c2cc1OC	G9a block 7.1µM
CC(C)c1ccc(NC(=O)c2cc([N+](=O)[O-])ccc2N2CCOCC2)cc1	G9a block inconclusive
CC(C)CN(CC(C)C)CC(O)COc1ccccc1Br (stereo not given)	none
CCN(C(=O)CN1C(=O)S/C(=C\c2cccc(OC)c2)C1=O)C1CCS(=O)(=O)C1 (stereo not given)	none
Cc1nn(C)c(C)c1S(=O)(=O)N(CC(=O)N1CCN(c2ccccc2)CC1)c1ccc(C(C)C)cc1	none
CC(C)(C)c1cc(NCCCn2ccnc2)n2ncc(-c3ccccc3)c2n1	BAZ2B inh 56µM, JMJD2A Tudor inh inconclusive, G9a block inconclusive
CCOc1ccc(N=C(C)C2=C(O)c3ccccc3C2=O)cc1	G9a block inconclusive
CCN(c1ccccc1)S(=O)(=O)c1ccc(Cl)c(NC(=O)CNCc2ccccc2OC)c1	JMJD2A Tudor inh 3.2µM, HP1b binding inh inconclusive (no result: BAZ2B inh, G9a block)
COCCCNC(=S)N/N=C/c1ccc(N(C)C)cc1Cl	none
O=C1C(C2=NC(c3ccccn3)C3C(=O)N(c4ccc(OC(F)(F)F)cc4)C(=O)C23)=C(O)c2ccccc21 (stereo not given)	none
CC(C)(C)C(=O)N1CCc2cc(-c3csc(N)n3)ccc21	BAZ2B inh 50µM
COc1ccc(/C(O)=C2/C(=O)C(=O)N(Cc3cccnc3)C2c2ccncc2)cc1F (stereo not given)	G9a block inconclusive
OC[C@@H]1CN(Cc2ccc3c(c2)OCO3)C[C@H](n2cnc3c(NC4CCC4)ncnc32)O1	none (no result: BAZ2B inh, JMJD2A Tudor inh, HP1b binding inh, G9a block)
COc1ccccc1OCCCCNCCO	none
O=C1C(Cl)=C(Nc2cccc(O)c2)C(=O)N1Cc1ccccc1	BAZ2B inh inconclusive, JMJD2A Tudor inh 45µM, HP1b binding inh inconclusive, G9a block 35µM
CN(C)c1ccc(CNC(=O)CCCn2ccc3cc(S(=O)(=O)N4CCCC4)ccc32)cc1	BAZ2B inh inconclusive, JMJD2A Tudor inh inconclusive, G9a block 8.9µM
CC(C)(C)CC(=O)Nc1nn[nH]n1	BAZ2B inh 79µM, JMJD2A Tudor inh 56µM, G9a block inconclusive
Fc1ccc(Br)cc1C1C=C(c2ccc(Br)cc2)Nc2nnnn21 (stereo not given)	G9a block 11µM
CN(C)/C=C1\SC(=S)N(c2ccc(Br)cc2)C1=O	BAZ2B inh 40µM, JMJD2A Tudor inh inconclusive, G9a block 45µM
COCCn1c(SCC(=O)Nc2cccnc2Cl)nc2cc(Cl)ccc2c1=O	none
Cc1ccc(NC(=O)CSC2=NN3CCCC(=O)N=C3S2)c(C)c1	BAZ2B inh inconclusive, JMJD2A Tudor inh inconclusive (no result: G9a block)
Cc1nc(NC(=S)NC(=O)c2ccco2)sc1C(=O)N(C)C	G9a block 40µM
O=c1c(N2CCN(c3cccc(C(F)(F)F)c3)CC2)csc2ccccc12	JMJD2A Tudor inh 45µM, G9a block inconclusive
COc1cccc(-n2c(COc3ccccc3C)nnc2SCC(=O)O)c1	G9a block 45µM
COc1ccc(-c2cn(-c3ccc(C)cc3C)c(=O)[nH]2)cc1OC	G9a block 11µM
COc1cccc(CC(=O)Nc2ccc3c(c2)CCC3)c1	G9a block inconclusive
COCCN(C(=O)CC1C(=O)NCCN1Cc1ccc(-c2ccccc2)cc1)C(C)C (stereo not given)	G9a block 50µM
O=C(c1ccc(S(=O)(=O)Nc2ccccc2F)cc1)N1CCN(c2ccccc2O)CC1	JMJD2A Tudor inh 32µM, G9a block inconclusive
OCC1CCCCN1CCNCc1cn[nH]c1-c1cccc2ccccc12 (stereo not given)	none
Cc1cc(C=C2C(=O)c3ccccc3C2=O)c(C)n1-c1ccc(C(=O)O)cc1	BAZ2B inh inconclusive, G9a block 35µM
CC[C@H](C)C(=O)O[C@H]1C[C@@H](C)C=C2C=C[C@H](C)[C@H](CC[C@@H]3C[C@@H](O)CC(=O)O3)[C@H]21	G9a block 15.8µM!
COc1ccc(NC(C)=O)cc1NC(C)C(=O)Nc1cccc2ccccc12 (stereo not given)	G9a block 50.1µM
Cn1nnnc1Sc1ncnc2scc(-c3ccccc3Cl)c12	none
COc1ccc(N=C2C(=Nc3ccc(OC)cc3)N(c3ccc(OC)cc3)C(=S)N2C(=O)c2ccc(OC)cc2)cc1	BAZ2B inh inconclusive, JMJD2A Tudor inh inconclusive, G9a block 3.55µM

Screens deposited in PubChem BioAssay by National Center for Advancing Translational Sciences (NCATS).
